Screening results (PubChem BioAssay)
Compounds with a hit are over-represented: about 4.2% of the library has one in this group of screens.
VDR inh = Inhibitors of the vitamin D receptor (VDR): qHTS; VDR-SRC2-3 peptide fluorescence polarization, 2 h; Potency, µM, without a hit: max response, negative = inhibition, actives largely listed as inhibitors; 400,000 tested, 0.93% active; AID 504847, 2011
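Inhibition of the VDR/SRC2-3 peptide interaction is quantified by fluorescence polarization. Compounds (23 nl, pintool) incubate with the reagents for 2 hours at ambient room temperature.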
12-LOX inh = Primary qHTS assay for inhibitors of human arachidonate 12S-lipoxygenase (ALOX12): Round 2 | Potency, µM (series often up to 108 µM), for the others: top-dose activity change, negative = inhibition, most hits filed as inhibitors | Polyunsaturated fatty acid lipoxygenase ALOX12 (Homo sapiens), P18054 | AID 1671190, 2021 | 580,000 tested, 1.1% active | purified 12hLO, xylenol orange hydroperoxide absorbance
Target sequence (P18054 whole entry, looked up): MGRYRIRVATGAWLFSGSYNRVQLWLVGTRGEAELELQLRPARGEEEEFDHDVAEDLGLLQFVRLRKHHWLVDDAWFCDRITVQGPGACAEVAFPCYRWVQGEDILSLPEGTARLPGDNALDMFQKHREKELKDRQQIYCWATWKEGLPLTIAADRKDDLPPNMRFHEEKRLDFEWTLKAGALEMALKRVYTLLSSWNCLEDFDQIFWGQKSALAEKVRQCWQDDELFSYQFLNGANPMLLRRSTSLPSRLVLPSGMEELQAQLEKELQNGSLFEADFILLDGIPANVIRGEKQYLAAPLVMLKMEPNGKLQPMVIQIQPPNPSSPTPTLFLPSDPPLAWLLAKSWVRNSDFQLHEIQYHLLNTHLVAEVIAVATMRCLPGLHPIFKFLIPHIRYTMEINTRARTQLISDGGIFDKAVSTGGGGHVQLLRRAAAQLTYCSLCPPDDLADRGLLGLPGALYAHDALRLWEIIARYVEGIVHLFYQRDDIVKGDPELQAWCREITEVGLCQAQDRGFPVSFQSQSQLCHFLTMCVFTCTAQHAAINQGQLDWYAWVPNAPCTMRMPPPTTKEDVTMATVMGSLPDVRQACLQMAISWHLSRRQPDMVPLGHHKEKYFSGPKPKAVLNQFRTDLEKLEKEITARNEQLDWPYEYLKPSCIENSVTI
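Purified human 12hLO (150 nM final) in 25 mM Hepes, 0.01% Triton X-100, pH 7.0 was preincubated 15 min at room temperature with compound. Then 40 uM arachidonic acid was added, 30 min. Hydroperoxide was read by Fe-XO absorbance ratio 573/405 nm.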
PLK1 PBD block = qHTS for Inhibitors of PLK1-PDB (polo-like kinase 1 - polo-box domain): Primary Screen; Serine/threonine-protein kinase PLK1 (Homo sapiens), P53350; Plk1 PBD binding of FITC phosphopeptide, fluorescence polarization; Potency, µM, for the others: max response, negative = inhibition, actives largely listed as inhibitors; 360,000 tested, 2.8% active; AID 720504, 2013; also: series mostly up to about 57 µM; nearly all actives have a fitted effect of over 65% in size
Sfp inh = qHTS Assay for Inhibitors of Bacillus subtilis Sfp phosphopantetheinyl transferase (PPTase); 4'-phosphopantetheinyl transferase ffp (Bacillus subtilis), Q9F4F7; Biochemical Sfp PPTase activity, qHTS; Potency, µM, for inactives: largest response in the series, negative = inhibition, hits mostly inhibitors; 310,000 tested, 3.5% active; AID 1490, 2009;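 also: the enzyme is Sfp with the accession as filed and its product quenches rhodamine fluorescence; 0% = enzyme reaction without inhibitor and -100% = no enzyme wells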
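Step 1, compound plus 15 nM Sfp-PPTase, 15 min, room temperature. Step 2, add rhodamine-CoA (5 uM) and BHQ-2-YbbR (12.5 uM). Step 3, read 525/598 nm fluorescence at 0 and 30 min.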
* hit, by the source's call; ! = not confirmed by another sample. Calls follow the shape of the dose curve; as a rule, active = well fitted curve in the direction sought with a large enough effect; inconclusive = small, poorly fitted or top-dose-only effect, or another doubt; inactive = no such curve, though single readings can be large; an effect the other way counts as inactive or inconclusive. Unless noted, % is scaled to controls: 0 for no effect and ±100 for the full control effect; potency is read from the fitted curve at half-maximal effect.

How did CC(=O)c1sc(Nc2cccc3ccccc23)nc1C do in these assays?
VDR inh: -8%; 12-LOX inh: inconclusive; PLK1 PBD block: -4%

Results for COc1cc2c(cc1OC)C(/C=C/c1ccc(OC)c(OC)c1OC)=NCC2 ?
VDR inh: 50µM*; 12-LOX inh: inconclusive; Sfp inh: inconclusive

Results for CC(C)=C1C(=O)NN(c2ccc(C)c(Cl)c2)C1=O ?
VDR inh: 10%; 12-LOX inh: 50µM*; PLK1 PBD block: -13%; Sfp inh: 14%

What do the screens show for `Cc1ccc(C)c(N2CCN(S(=O)(=O)c3ccc4c(c3)NC(=O)CO4)CC2)c1`?
VDR inh: -20%; 12-LOX inh: -19%; PLK1 PBD block: -9%; Sfp inh: -4%

How did CCC(C)N(C(=O)COC(=O)CNC(=O)c1ccccc1F)C1CCS(=O)(=O)C1 (stereo not given) do in these assays?
VDR inh: 16%; 12-LOX inh: -9%; PLK1 PBD block: 2%; Sfp inh: 17%

Results for Cc1cccc(OC(=O)c2cccnc2)c1 ?
VDR inh: 4%; PLK1 PBD block: -6%; Sfp inh: 4%

Results for Brc1ccc(-c2cn3nc4c(nc3n2)CCCC4)cc1 ?
VDR inh: -12%; 12-LOX inh: inconclusive; PLK1 PBD block: -25%; Sfp inh: inconclusive

Results for COc1ccc(/C(O)=C2/C(=O)C(=O)N(CCN3CCOCC3)C2c2ccc(C)cc2)cc1 (stereo not given) ?
VDR inh: -4%; 12-LOX inh: -3%; PLK1 PBD block: -6%; Sfp inh: -1%

What do the screens show for `CCc1ccc(NC(=O)CSc2nnc(-c3ccco3)o2)cc1`?
VDR inh: 0%; 12-LOX inh: inactive; PLK1 PBD block: -2%; Sfp inh: 11%

What do the screens show for `Cc1cc(NC(=O)CCCN2C(=O)c3cccnc3C2=O)no1`?
VDR inh: -19%; 12-LOX inh: -10%; PLK1 PBD block: 3µM*; Sfp inh: -10%

What do the screens show for `Cc1ccc2[nH]c(=O)c3cc(C(=O)NCCc4ccc(Cl)cc4)sc3c2c1`?
VDR inh: 1%; 12-LOX inh: -10%

Results for O=C(CSC(=S)N1CCOCC1)Nc1nc(=O)c2ccccc2s1 ?
Sfp inh: 79µM*

What do the screens show for `Cc1cccc(C)c1N=C1NN=C(c2ccccc2F)CS1`?
VDR inh: -7%; 12-LOX inh: -11%; PLK1 PBD block: 1%; Sfp inh: -10%

Results for Cc1ccc2nc(NC(=O)COC(=O)c3ccc(Br)o3)sc2c1 ?
VDR inh: -17%; 12-LOX inh: inconclusive; PLK1 PBD block: inconclusive; Sfp inh: 25µM*

What do the screens show for `CCOc1cc2c(cc1OC)C(c1cccc([N+](=O)[O-])c1)NCC2` (stereo not given)?
VDR inh: inconclusive; 12-LOX inh: -3%; PLK1 PBD block: 4.7µM*; Sfp inh: 0%

How did CCOC(=O)c1sc(NC(=O)/C=C/c2cnn(C)c2C)c(C(=O)OCC)c1C do in these assays?
Sfp inh: 14%

How did O=[N+]([O-])c1ccc(Cl)c2c1C1C=CCC1C(c1ccccn1)N2 (stereo not given) do in these assays?
VDR inh: inconclusive; 12-LOX inh: inconclusive; PLK1 PBD block: -23%; Sfp inh: 28µM*

Results for CN(C)c1nc(C(=O)OCCO)nc(N(C)C)n1 ?
VDR inh: 16%; 12-LOX inh: 0%; PLK1 PBD block: -5%; Sfp inh: 2%

How did Cc1ccc(-c2nc(CS(=O)(=O)CC(=O)N3CCN(c4cc(C)ccc4C)CC3)c(C)o2)cc1 do in these assays?
12-LOX inh: 0%

Results for COc1ccc(-c2n[nH]c(=S)n2-c2cc(OC)ccc2OC)cc1 ?
VDR inh: 3%; 12-LOX inh: inconclusive; PLK1 PBD block: -2%; Sfp inh: 79µM*

What do the screens show for `CCOC(=O)c1c(NC(=O)CS(=O)(=O)c2ccc(C)cc2)sc2c1CCC(C)C2` (stereo not given)?
VDR inh: 4%; 12-LOX inh: inconclusive

Results for CCCC(=O)N1CCN(c2ccc(NC(=S)NC(=O)c3cccc(C)c3)cc2)CC1 ?
VDR inh: 7%; 12-LOX inh: 16µM*; PLK1 PBD block: -5%; Sfp inh: -16%

How did CCOC(=O)c1c(NC(=O)C(C)C)sc(Cc2ccc3c(c2)OCO3)c1C do in these assays?
12-LOX inh: -11%

What do the screens show for `Oc1cccc(/C=N\Nc2nncc(-c3ccccc3)n2)c1`?
VDR inh: inconclusive; 12-LOX inh: -14%; PLK1 PBD block: 21µM*; Sfp inh: 2%

Results for Cc1ccc(N2NC3(CCC(C)CC3)NC2=S)cc1 (stereo not given) ?
12-LOX inh: 1.3µM*

How did Cc1ccncc1-c1c(C)nn2c1N(Cc1ccc(C(=O)O)cc1)CCC2 do in these assays?
12-LOX inh: 16µM*

What do the screens show for `CNNCc1ccc(C(=O)NC(C)C)cc1`?
VDR inh: -1%; 12-LOX inh: 12µM*!; PLK1 PBD block: -5%; Sfp inh: -24%

How did CC1CCN(C(=O)C(=O)N2CCN(c3nc(-c4ccco4)c4c(c3C#N)CCC4)CC2)CC1 do in these assays?
12-LOX inh: 35%

What do the screens show for `CC1CCC/C(=N/NC(=S)Nc2ccccc2)C1` (stereo not given)?
12-LOX inh: 28µM*

What do the screens show for `COCCn1cnnc1SCc1csc(-c2cc(Br)ccc2OC)n1`?
12-LOX inh: 16µM*

What do the screens show for `O=C(N/N=C/c1ccc(O)c(O)c1)N/N=C/c1ccc(O)c(O)c1`?
VDR inh: -28%; 12-LOX inh: inconclusive; PLK1 PBD block: -10%; Sfp inh: inconclusive

What do the screens show for `Cc1ccc(-c2cc(C(=O)Nc3cccc(S(=O)(=O)N(C)C)c3)c3ccccc3n2)o1`?
VDR inh: 3%; 12-LOX inh: 6.3µM*; PLK1 PBD block: -28%; Sfp inh: 50µM*

What do the screens show for `COC(=O)c1ccccc1-c1ccc(/C=C2\C(=O)N(c3ccccc3)N=C2c2ccccc2)o1`?
VDR inh: 4%; 12-LOX inh: -10%; PLK1 PBD block: inconclusive; Sfp inh: -1%
